Here are results for eight compounds from PubChem BioAssay (NCATS).

The target in experiment [1] is Luciferin 4-monooxygenase (Photinus pyralis) (UniProt P08659). Briefly: Biochemical firefly luciferase enzyme assay for NPC (AID 624030).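 Further: purified P. pyralis luciferase at 10 nM with luciferin and ATP substrate; 0% = DMSO and -100% = full luciferase inhibition by PTC124 control; nearly all actives have a fitted effect of over 70% in size.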 In outline:
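Counter-screen for direct inhibition of the luciferase enzyme by approved-drug library compounds, run at 10 nM enzyme in 50 mM Tris acetate (final). Luminescence was read within 5 min of enzyme-buffer addition and normalized to PTC124 versus DMSO (0%).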

A short description of experiment [2]: qHTS profiling of the MIPE4 collection as inhibitors of Plasmodium falciparum (3D7) proliferation (AID 743344; call rule not given here;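 further: scaled between DMSO vehicle wells and 0.29 µM artemisinin as full inhibition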). To be noted: P. falciparum 3D7 in erythrocytes, SYBR Green DNA fluorescence, 72 h; at 28.5 µM (top of the series). The procedure, abridged:
(§1)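 Erythrocytes infected with P. falciparum (0.3% parasitemia, 2.5% hematocrit) incubated with compounds 72 h at 37 C, 5% CO2. Lysis with saponin/Triton buffer containing SYBR Green I, overnight at room temperature in the dark; DNA fluorescence (485/535 nm) normalised to 0.29 uM artemisinin and DMSO.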

Experiment [3] can be described thus: qHTS profiling of the MIPE4 collection as inhibitors of Plasmodium falciparum (DD2) proliferation (AID 743345; call rule not given here). As to conditions: P. falciparum Dd2 in erythrocytes, SYBR Green DNA, 72 h; at 28.5 µM (top of the series). The procedure, abridged: as §1
A general note: qHTS replaces the single test concentration by a dilution series.

Experiment [4] in a line: qHTS profiling of the MIPE4 collection as inhibitors of Plasmodium falciparum (DD2) proliferation (Rep 2) (AID 743346; call rule not given here). To be noted: P. falciparum Dd2 in erythrocytes, SYBR Green DNA, 72 h; at 28.5 µM (top of the series). The procedure, abridged: as §1
Experiment [5] can be described thus: qHTS profiling of the MIPE4 collection as inhibitors of Plasmodium falciparum (HB3) proliferation (AID 743347; call rule not given here;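 further: plate controls were DMSO vehicle wells for no effect and artemisinin wells for full effect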). As to conditions: P. falciparum HB3 in erythrocytes, SYBR Green DNA, 72 h; at 28.5 µM (top of the series). In outline: as §1
Experiment [6] can be described thus: P-glycoprotein substrates identified in KB-8-5-11 adenocarcinoma cell line, qHTS therapeutic library screen (AID 1346987). Further: nearly all actives have a fitted effect of over 65% in size. Further: potency means the concentration at half of the fitted maximal effect. In outline: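 Steps: plate 500 KB-8-5-11 cells/well in DMEM + 10% FCS (colchicine removed); pin compounds in dose-response; incubate 72 h, 37 degree C, 5% CO2; add CellTiter-Glo, 5 min; read luminescence.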
Another experiment deals with astro. Put plainly: Drug repurposing screens with cells derived from glioblastoma tumor samples (AID 1345199). Further: on the % scale 0 is the no-effect control and ±100 the full control effect; nearly all actives have a fitted effect of over 40% in size. To be noted: viability, ATP luminescence, 48 h; series mostly up to 45.9 µM. In outline: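 Four patient lines of CD133+ GBM neurospheres were screened at several concentrations; hits were retested in those lines plus three slower-growing GBM lines, using 48-hour treatment and ATP-based viability.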

Experiment [7] in a line: P-glycoprotein substrates identified in KB-3-1 adenocarcinoma cell line, qHTS therapeutic library screen (AID 1346986). Further: nearly all actives have a fitted effect of over 60% in size.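 Further: potency means the concentration at half of the fitted maximal effect; potency is for cytotoxicity meaning loss of cell viability.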 The procedure, abridged:
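Resistance attributable to P-gp was assessed by comparing AC50 in KB-8-5-11 with parental KB-3-1 and by tariquidar reversal. Cells were exposed 72 h and viability read by CellTiter-Glo.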

Experiment [8] is described as follows: qHTS to identify inhibitors of the type 1 interferon - major histocompatibility complex class I in skeletal muscle: primary screen against the NCATS Mechanism Interrogation Plate v5.0 (MIPE) Libary (AID 1347411). Further: nearly all actives have a fitted effect of over 65% in size. Further: potency means the concentration at half of the fitted maximal effect.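 On activity change, negative = inhibition: plate controls were vehicle for no effect and reference inhibitor for full effect.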 In outline: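 Luminescence from HiBiT-tagged endogenous HLA-B*08:01 served as the MHC class I read-out. CRISPR-engineered C25cl48 human myoblasts received 4.0 ng/ml IFN-beta plus compound for 24 hrs, with an 11-point, 1:3 series topping at 46 uM final.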

A short description of experiment [9]: Primary qHTS for inhibitors of nuclear receptor binding SET domain protein 2 (NSD2) in an isogenic RCH-ACV NSD2 p.E1099K mutant (9B) (AID 1645876). Further: nearly all actives have a fitted effect of over 70% in size. Further: potency means the concentration at half of the fitted maximal effect.
The nature of experiment [10]: Primary qHTS for inhibitors of nuclear receptor binding SET domain protein 2 (NSD2) in an RCH-ACV wild type WT cells (2C) (AID 1645877). Further: nearly all actives have a fitted effect of over 70% in size. Further: potency means the concentration at half of the fitted maximal effect.
Experiment [11] concerns the target Glutathione peroxidase 1 (Homo sapiens) (UniProt P07203). Briefly: Primary qHTS Assay for Inhibitors of Recombinant Selenoprotein Glutathione Peroxidase 1 (GPX1) (AID 1845191). Further: nearly all actives have a fitted effect of over 65% in size. Further: potency means the concentration at half of the fitted maximal effect. In outline: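 Recombinant GPX1 (10 nM final) was preincubated with compound for 30 min at room temperature, then reacted with 1 mM GSH, 0.5 mM CHP, 0.5 mM NADPH and 100 nM glutathione reductase; NADPH fluorescence (340/450 nm) was read at 0 and 15 min.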

In experiment [12] the target is Phospholipid hydroperoxide glutathione peroxidase GPX4 (Homo sapiens) (UniProt P36969). Briefly: Primary qHTS Assay for Inhibitors of Recombinant Selenoprotein Glutathione Peroxidase 4 (GPX4) (AID 1845192). Further: nearly all actives have a fitted effect of over 65% in size. Further: potency means the concentration at half of the fitted maximal effect. On activity change, negative = inhibition: on the % scale 0 is the no-effect control and ±100 the full control effect. As to conditions: outcome: dose series up to 50 µM unless noted. In outline: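 GR-coupled readout: 100 nM GR, 1 mM GSH, 0.5 mM NADPH; NADPH fluorescence (ex 340/em 450 nm) read at t=0 and after 15 min RT. GPX4 200 nM, preincubated 30 min with compound; substrate 0.5 mM CHP.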
Chain of Phospholipid hydroperoxide glutathione peroxidase GPX4 (Homo sapiens) (P36969 whole entry, looked up): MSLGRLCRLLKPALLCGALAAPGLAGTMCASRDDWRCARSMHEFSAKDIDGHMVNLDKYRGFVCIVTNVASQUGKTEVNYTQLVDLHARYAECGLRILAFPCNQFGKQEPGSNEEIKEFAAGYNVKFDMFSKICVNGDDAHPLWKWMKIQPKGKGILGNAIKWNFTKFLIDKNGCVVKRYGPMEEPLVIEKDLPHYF

The nature of experiment [13]: qHTS drug screen for cell cycle checkpoint inhibitors in PARPi-resistant BRCA-mutant ovarian cancer cell lines. (AID 1963452; calls by dose curve; further: potency means the concentration at half of the fitted maximal effect). As to conditions: PEO1/OlaR viability, CellTiter-Glo luminescence, 96 h; for Z-AUC: stronger effect = lower value. In outline: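 PEO1, PEO4 and PEO1/OlaR ovarian cancer cells, 600 per well, exposed 96 h at 37C to a dilution series. Viability read by CellTiter-Glo luminescence, normalized to DMSO and empty wells; activity summarized as Z-AUC.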

A short description of experiment [14]: qHTS assay to identify inhibitors of the type 1 interferon - major histocompatibility complex class I in skeletal muscle: Counter screen cell viability and HiBit confirmation (AID 1347412). Further: potency means the concentration at half of the fitted maximal effect. On activity change, negative = inhibition: on the % scale 0 is the no-effect control and ±100 the full control effect. On all read-outs here: nearly all actives have a fitted effect of over 60% in size. As to conditions: iHSKM muscle cells + IFN-b, HiBiT or CellTiter-Glo, 24 h; for Potency: HiBiT; for activity change, negative = inhibition: Viability, at 45.9 µM (top of the series). In outline: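 Myoblasts (C25cl48, HLA-B HiBiT) seeded in medium without dexamethasone, IFN-b 4 ng/ml added except unstimulated columns; 1 hr later compounds pinned (12-pt 1:3, top 46 uM final). Incubated 24 hrs, lysed 10 min, luminescence measured.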

The target in experiment [15] is Calcium and integrin-binding protein 1 (Homo sapiens) (UniProt Q99828). Put plainly: Primary qHTS for Identification of Calcium Integrin Binding Protein 1 (CIB1) Competitor (AID 1508620).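 Further: GST tagged CIB1 binding a fluorescein labelled alphaIIb integrin peptide tracer; top concentration of the series differs between compounds; on the % scale 0 is the no-effect control and ±100 the full control effect.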 The procedure, abridged: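 Fluorescence polarization competition: CIB1-GST (1 uM final) preincubated with compound 15 min at room temperature, then FITC-labeled alphaIIb peptide (100 nM final) added for another 15 min. Polarization read at Ex 480/Em 540.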
Chain of Calcium and integrin-binding protein 1 (Homo sapiens) (Q99828 whole entry, looked up): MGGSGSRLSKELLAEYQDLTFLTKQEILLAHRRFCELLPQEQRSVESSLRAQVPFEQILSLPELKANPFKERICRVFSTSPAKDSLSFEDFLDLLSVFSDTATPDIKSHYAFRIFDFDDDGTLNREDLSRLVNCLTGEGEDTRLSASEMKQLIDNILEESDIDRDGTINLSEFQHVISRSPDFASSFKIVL

Where [16] appears, read: measured here: PEO1 parental Z-AUC.

SMILES strings stand for the structures. Several values for one entry are separate records, joined by “and”; a condition that tells them apart may be missing. Equal entries are not always repeated. Inconclusive results are not listed. Activity calls are given as the source filed them. Unless noted, the call rests on the fitted dose curve; in most records, active means well fitted curve in the direction sought with a large enough effect; inconclusive means small, poorly fitted or top-dose-only effect, or another doubt; inactive means no such curve, though single readings can be large; an effect the other way counts as inactive or inconclusive.

Chain of Glutathione peroxidase 1 (Homo sapiens) (P07203 whole entry, looked up): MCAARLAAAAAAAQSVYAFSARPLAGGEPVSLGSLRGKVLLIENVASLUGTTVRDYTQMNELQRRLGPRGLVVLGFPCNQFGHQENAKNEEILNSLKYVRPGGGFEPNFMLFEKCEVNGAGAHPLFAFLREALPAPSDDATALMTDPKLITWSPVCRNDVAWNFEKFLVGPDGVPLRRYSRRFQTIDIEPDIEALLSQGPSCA
Chain of Luciferin 4-monooxygenase (Photinus pyralis) (P08659 whole entry, looked up): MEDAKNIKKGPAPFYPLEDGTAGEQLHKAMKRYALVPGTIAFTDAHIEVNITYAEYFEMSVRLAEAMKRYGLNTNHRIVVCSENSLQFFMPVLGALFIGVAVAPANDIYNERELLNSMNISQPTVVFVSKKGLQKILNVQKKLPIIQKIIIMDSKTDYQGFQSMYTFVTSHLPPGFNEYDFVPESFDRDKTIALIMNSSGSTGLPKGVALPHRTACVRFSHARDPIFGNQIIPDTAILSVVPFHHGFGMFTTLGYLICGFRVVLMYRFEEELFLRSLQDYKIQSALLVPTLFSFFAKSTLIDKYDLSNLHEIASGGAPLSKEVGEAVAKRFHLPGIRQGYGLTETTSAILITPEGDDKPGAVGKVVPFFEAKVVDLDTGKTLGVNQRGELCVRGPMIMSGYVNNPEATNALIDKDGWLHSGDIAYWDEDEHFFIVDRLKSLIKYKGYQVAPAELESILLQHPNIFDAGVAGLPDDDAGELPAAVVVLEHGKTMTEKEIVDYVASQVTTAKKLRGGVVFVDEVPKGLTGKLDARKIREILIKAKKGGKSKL

As to `CC1(C)N=C(N)N=C(N)N1c1ccc(Cl)cc1`, the Potency entry (in experiment [1]; in experiment [6]; in the experiment on astro) was “inactive” in each case. Besides, the parasite growth, % of DMSO control in experiment [2] worked out at 5.76%. In [3], this compound had a parasite growth remaining, % of DMSO control (lower = more inhibition) of 13.5%. This compound also gave a parasite growth, % of control (lower = inhibition) in experiment [4] of 19.9%. In experiment [5], this compound returned a growth, % of control of 2.49%.

Regarding `C=CC(=O)Nc1cccc(C)c1Nc1ncc2cc(-c3c(Cl)c(OC)cc(OC)c3Cl)ccc2n1`, the Potency is 14600 nM (active) in experiment [7]; 9200 nM (active) in [6]; 11700 nM (active) in experiment [8]; 3660 nM (active) in experiment [9]; 4110 nM (active) in [10]; 15700 nM (active) in experiment [14]. Also, the Potency entry in experiment [11] and in [12] was “inactive” throughout. Further, the Z-AUC in experiment [13] was -0.505 (inactive); in experiment [13] (setting [16]), -0.983; in experiment [13] (measured here: PEO4 Z-AUC), -1.33. In addition, in experiment [14], the activity change, negative = inhibition was 1.08% (inactive).

Take `NC(=O)c1nc(F)c[nH]c1=O`: the Potency entry in experiment [7], in experiment [6], in experiment [8], in experiment [9] and in experiment [10] was “inactive” throughout. Moreover, the Potency in experiment [11] was 20200 nM (active); in experiment [12] it was 9.04 µM (active) and 22.4 µM (active). The Z-AUC in experiment [13] is -0.413 (inactive); in experiment [13] (setting [16]), -0.874; in experiment [13] (measured here: PEO4 Z-AUC), -0.858.

Take `CN1C/C=C/CCOc2cccc(c2)-c2ccnc(n2)Nc2cccc(c2)C1`: the Potency is 92 nM (active) in experiment [7]; 231 nM (active) in [6]; 165 nM (active) in experiment [8]; 92 nM (active) in experiment [9]; 73.1 nM (active) in [10]; 549 nM (active) in experiment [13]. Also, the Potency in [14] was 111 nM (active). The Potency entry in experiment [11] and in [12] was “inactive” in each case. Besides, the Z-AUC is -1.71 in experiment [13] (setting [16]) and -1.51 in [13] (measured here: PEO4 Z-AUC). In [14], the activity change, negative = inhibition is -20% (inactive).

Take `O=C1OC(/C=C/c2ccccc2)=NC/1=C\c1cccnc1`: the Potency entry in experiment [7], in experiment [6] and in [9] was “inactive” in each case.

For the compound `COc1ccc2nc3ccc(OC)cc3c(SCCCN)c2c1`, the Potency result in experiment [7], in experiment [6], in [9] and in [10] was “inactive” in each case.

For the compound `O=C1CCCC2=C1C1(CCCC1)N=C(Nc1nc3ccccc3o1)N2`, the Potency result in experiment [7], in experiment [6], in experiment [9], in experiment [10] and in [11] was “inactive” each time. The outcome in experiment [15] was inactive.

As to `CCc1c(C(=O)NNC(=O)[C@@H](O)c2cc(F)cc(F)c2)ccc(O)c1C`, the Potency entry in experiment [7], in experiment [6], in experiment [8], in experiment [9], in [10] and in experiment [11] was “inactive” throughout. Also, the Potency entry in experiment [12] is “inactive”. In addition, the Z-AUC in experiment [13] was 1.17 (inactive); in experiment [13] (setting [16]) it was 0.688; in experiment [13] (measured here: PEO4 Z-AUC), 1.04.
